Data taken from the OligoGym collection.

The sequences below were run against HLA-DRA (assay: pooled miR-30 sensor sort-seq; sequence = guide strand). Conditions: shRNA.
Further: reference of the scale not given here.

| Sequence | sensor-assay potency score (higher = more potent) |
| --- | --- |
| TTGTCTATGAAACAGATGAGGA | -0.94 |
| AAGTCAAACATAAACTCGCCTG | -0.837 |
| TCTTCAGTGATCTTCTCTCTAA | -0.905 |
| AGACTGTCTCTGACACTCCTGT | -1.07 |
| TTCGTGAGCACAGTTACCTCTG | 0.227 |

The sequences below were run against HMGB2 in the same assay as above. Conditions: shRNA.

| Sequence | sensor-assay potency score (higher = more potent) |
| --- | --- |
| TTCTTCTTGTGCTCTTCCCGGC | -0.526 |
| TTCTGGTTCGTTCTTCTTCTTT | -0.774 |
| TTTGCAGACATGGTCTTCCATC | -0.617 |
| TTTAGCTTAGCTGCTTTCTGTT | -0.377 |
| TTCAAACTTCGACTTCTCCTTT | 0.655 |
| TATCTTTGGCTGACTGCTCAGA | -0.772 |
| TTTAGGAGCATTGGGGTCCTTT | -0.857 |
| TTAGCTTAGCTGCTTTCTGTTC | -0.873 |
| TTCTTCTTCTTTGAGCCTGTTG | -0.484 |
| TTTAGGAACATTCAACATCAGA | -0.879 |
| TTTCTTCTTGTGCTCTTCCCGG | -1.12 |

Each sequence was assayed against HMGN1 in the same assay as above. Conditions: shRNA.

| Sequence | sensor-assay potency score (higher = more potent) |
| --- | --- |
| AAGATTTATCCTTCGCTGCTGC | -0.0749 |
| TAGGATATAAAAACTAACCCCC | -0.107 |
| TAAGTCTTCTTTAGTTTCTTGG | 0.158 |
| TTTAGTTTCTTGGTTAGCCACT | -0.724 |
| TACCAAAAAATAAACAACCAGC | -1.01 |
| TTGGTTAGCCACTTCGGCCTGT | 0.684 |
| TTATCCTTCGCTGCTGCCTTTT | -1.55 |
| TTAGCTGACAACCGCGCCGATC | -1.18 |
| TTCTTGGTTAGCCACTTCGGCC | -1.77 |
| TTTAGCTGACAACCGCGCCGAT | -0.654 |
| TTGATAAAAATATTCCTCTGGA | 0.157 |
| TTCGCTTCCACTTTTGCAGGAG | 0.413 |

What follows are sequences tested against HMOX1 in the same assay as above. Conditions: shRNA.

| Sequence | sensor-assay potency score (higher = more potent) |
| --- | --- |
| TTGCACTTTGTTGCTGGCCCGC | -1.2 |
| TATAAAAACAACAGAACACAAC | -1.08 |
| TTGAGCAGGAACGCAGTCTTGG | -0.286 |
| TCTTCTATCACCCTCTGCCTGA | -0.665 |
| TTGCGGTGCAGCTCTTCTGGGA | -0.856 |
| TACAGCAACTGTCGCCACCAGA | -0.902 |
| TCTTCTGGGAAGTAGACAGGGG | -0.217 |
| AAACACAAGACACAACATCTTT | -0.747 |
| TTGAACTTGGTGGCACTGGCAA | -0.865 |
| TCATGAACTCAGCATTCTCTGC | -0.85 |
| TAGGGGATGACCTCCTGCCAGC | -1.69 |
| TAGAGCTGCTTGAACTTGGTGG | 0.136 |
